Data published in PubChem BioAssay (EPA / NIEHS).
Inconclusive results are not listed. Calls of active or inactive are those of the source. The calls were made as follows, unless noted: active = hit-call score of the fitted dose curve at least 0.9, where 1 is the maximum; inconclusive = response in the unintended direction; inactive = score below 0.9.

system: not listed separately; assay: TAMU_PeakParms_SingleDonor1434_Asystole: Texas A&M University (TAMU) 1.5-hr Human Induced Pluripotent Stem Cell (iPSC)-derived Cardiomyocytes Calcium (Ca+2) Flux Assay for Cardiotoxicity: Asystole (quiescence of beating) (AID 2284328)
How it was run: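 Human iPSC-derived cardiomyocytes (donor 1434) were exposed to 0.2, 1, 10 and 100 uM compound in 0.5% DMSO for 90 min at 37C. Ca2+-dye fluorescence gave average peak frequency; POD is EC95, a 95% beat-rate drop versus DMSO.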

| Compound | outcome |
| --- | --- |
| CC/C(=C(\c1ccccc1)c1ccc(OCCN(C)C)cc1)c1ccccc1 | inactive |
| N#CCCNCCC#N | inactive |
| CNC(=C[N+](=O)[O-])NCCSCc1ccc(CN(C)C)o1 | inactive |

system: not listed separately; assay: IUF_NPC1_cytotoxicity_72hr: Cytotoxicity Assessment at 72 hours in the Leibniz Research Institute for Environmental Medicine (IUF) Neural Progenitor Cell Proliferation Assay (NPC1) (AID 2284332);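 also: rising LDH signal means more cytotoxicity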
How it was run: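 Human fetal neural progenitor spheres (0.3 mm) in EGF/FGF proliferation medium, 37C, exposed 72 h without renewal. LDH release in supernatant read by resorufin fluorescence; gain of signal scored relative to dynamic range.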

| Compound | outcome |
| --- | --- |
| CC(C)Cc1ccc(C(C)C(=O)O)cc1 (stereo not given) | inactive |
| CCCCC(CC)COC(=O)COc1ccc(Cl)cc1C (stereo not given) | inactive |
| c1ccc2scnc2c1 | inactive |
| N[C@@H](CCC(=O)O)C(=O)O | inactive |

system: not listed separately; assay: CCTE_Mundy_HCI_iCellGluta_NOG_NeuronCount: CCTE's Neurite Outgrowth Assay in iCellGluta cells for Neuron Count, Mundy Lab (AID 2284340);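 also: cells fixed about 48 h after compound addition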
How it was run: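 Neuron count read by automated high-content imaging of Hoechst 33342 and betaIII-tubulin/Alexa Fluor-488 labelling in human iPSC glutamatergic neurons. Activity fitted relative to DMSO.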

| Compound | outcome | AC50 |
| --- | --- | --- |
| CC(C)Cc1ccc(C(C)C(=O)O)cc1 (stereo not given) | inactive | – |
| N#CCCNCCC#N | inactive | – |
| CCCCC(CC)COC(=O)COc1ccc(Cl)cc1C (stereo not given) | – | 39 µM (active) |
| c1ccc2scnc2c1 | inactive | – |
| N[C@@H](CCC(=O)O)C(=O)O | inactive | – |

system: not listed separately; assay: CCTE_Mundy_HCI_iCellGluta_NOG_NeuriteCount: CCTE's Neurite Outgrowth Assay in iCellGluta cells for Neurite Count, Mundy Lab (AID 2284342);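 also: chemical exposure about 48 hours starting 2 hours after plating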

| Compound | outcome | AC50 |
| --- | --- | --- |
| CC(C)Cc1ccc(C(C)C(=O)O)cc1 (stereo not given) | inactive | – |
| N#CCCNCCC#N | inactive | – |
| CCCCC(CC)COC(=O)COc1ccc(Cl)cc1C (stereo not given) | – | 32.2 µM (active) |
| c1ccc2scnc2c1 | inactive | – |
| N[C@@H](CCC(=O)O)C(=O)O | inactive | – |

system: SERPINA7 (gene 6906); assay: CCTE_GLTED_hTBG: CCTE's human Thyroxine-binding Globulin (TBG) Inhibition Assay, Great Lakes Toxicology and Ecology Division (GLTED) Lab (AID 2284343);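 also: active chemicals lower fluorescence versus DMSO baseline by displacing probe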
How it was run: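 Human TBG incubated 2 h with test chemical; displacement of ANSA probe read by fluorescence, 380 nm excitation/475 nm emission. Loss of signal relative to DMSO.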

| Compound | AC50 |
| --- | --- |
| O=C(O)c1ccccc1O | 50 µM (active) |
| O=S(=O)(O)c1cc(S(=O)(=O)O)c2c(N=Nc3ccccc3)c(O)ccc2c1 | 33.9 µM (active) |
| O=C(O)C(F)(F)C(F)(F)C(F)(F)C(F)(F)C(F)(F)C(F)(F)C(F)(F)C(F)F | 73.1 µM (active) |
| CCCCCCOc1ccc(O)cc1 | 33.7 µM (active) |
| O=c1cc(-c2ccc(O)cc2)oc2cc(O)cc(O)c12 | 38.2 µM (active) |
| CCCCCCCCOC(=O)c1ccc(O)cc1 | 7.24 µM (active) |
| CCCCCCCCCCCCOCCOS(=O)(=O)O | 50 µM (active) |

system: not listed separately; assay: CCTE_Padilla_ZF_Score.Craniofacial: CCTE's 144 Hour Post-fertilization zebrafish Assay Score for Craniofacial Malformation, Padilla Lab (AID 2284405; active = hit-call score of the fitted dose curve at least 0.9, where 1 is the maximum; inactive = score below 0.9)
How it was run: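 Wild-type zebrafish embryos (with chorions), one per well in 10% Hanks', were dosed at 6–8 hpf in sealed plates and kept at 26C. They were rinsed at 5 dpf. At 6 dpf two blinded assessors scored craniofacial malformations by brightfield stereomicroscopy.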

| Compound | outcome | AC50 |
| --- | --- | --- |
| C=C(C)C(=O)OCCC(F)(F)C(F)(F)C(F)(F)C(F)(F)C(F)(F)C(F)(F)C(F)(F)C(F)(F)F | inactive | – |
| O=C(O)C(F)(F)OC(F)(F)C(F)(F)OC(F)(F)C(F)(F)C(F)(F)C(F)(F)F | inactive | – |
| O=C(O)C(F)(F)C(F)(F)C(F)(F)C(F)(F)C(F)(F)C(F)(F)C(F)(F)C(F)F | inactive | – |
| O=S(=O)(O)C(F)(F)C(F)(F)OC(F)(F)C(F)(F)F | inactive | – |
| C=C(F)C(=O)OC(C(F)(F)F)C(F)(F)F | inactive | – |
| OCC(F)(OC(F)(F)C(F)(OC(F)(F)C(F)(F)C(F)(F)F)C(F)(F)F)C(F)(F)F (stereo not given) | – | 34.8 µM (active) |
